± gives the standard deviation of the averaged measurements.
System: SUM149
Assay: percent difference in area under dose-response curve of relative cell number, RPMI vs HPLM; higher = drug relatively more effective in HPLM than RPMI (negative = less effective in HPLM)
Conditions: treatment time: 72 h; dose range: 10-point, 1 nM to 20 µM; media compared: RPMI vs HPLM
Protocol: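 SUM149 triple-negative breast cancer cells, 500 cells/well in 384-well plates, were grown in RPMI or human plasma-like medium (HPLM) with 5% dialyzed FBS. They were pin-transferred with an anticancer plus metabolic-inhibitor library in 10-point dose series (20 µM to 1 nM). After 72 h, cells were fixed, stained with bisbenzimide and counted by Acumen plate cytometry. The AUC of relative survival vs dose was computed per medium, and the percent difference in AUC between RPMI and HPLM is reported.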

First: c1ccc2c(c1)[I+]c1ccccc1-2 [Diphenyleneiodonium_chloride]
Second: O=S(=O)(CC1CS1)c1ccc(Oc2ccccc2)cc1 (centres undefined)
The “percent difference in area under dose-response curve” value (shortened to “percent difference in area”) of the first is lower: -42% for the first, 4.58% for the second.

First: C[S+]([O-])CCCCN=C=S (centres undefined) [Sulforaphane]
Second: S=C=NCCc1ccccc1
The “percent difference in area” value of the first is higher: -4.37% for the first, -5.8% for the second.

First: CC(C)[C@]12O[C@H]1[C@@H]1O[C@]13[C@]1(O[C@H]1C[C@H]1C4=C(CC[C@@]13C)C(=O)OC4)[C@@H]2O [Triptolide]
Second: C/C(=C\c1csc(C)n1)[C@@H]1C[C@@H]2O[C@]2(C)CCC[C@H](C)[C@H](O)[C@@H](C)C(=O)C(C)(C)[C@@H](O)CC(=O)O1 [Epothilone_B]
The “percent difference in area” value of the first is lower: -67% for the first, -49.1% for the second.

Going from `CC(=O)N[C@H]1[C@@H](O[C@@H]2O[C@H](CC(O)[C@H]3O[C@@H](n4ccc(=O)[nH]c4=O)[C@H](O)[C@@H]3O)[C@H](O)[C@H](O)[C@H]2NC(=O)/C=C/CC(C)C)O[C@H](CO)[C@@H](N)[C@@H]1O` (some centres undefined) [Tunicamycin] to `CC[C@@H]1/C=C/C=C/C[C@H](C)[C@H](O)[C@](C)(O)C(=O)[C@H](C)[C@@H](O)[C@H](C)C(=O)[C@H](C)[C@@H](O)[C@H](C)/C=C/C(=O)O[C@H]2[C@@H](C)[C@@H](CC1)O[C@@]1(CC[C@@H](C)[C@@H](C[C@H](C)O)O1)[C@@H]2C` [Oligomycin_A], the “percent difference in area” value falls from -6.39% to -41%.

Going from `C/C=C(/C)C(=O)O[C@H]1C(C)=C2[C@H]([C@@H]1OC(=O)CCCCCCC)[C@@](C)(OC(C)=O)C[C@H](OC(=O)CCC)[C@@]1(O)[C@H]2OC(=O)[C@@]1(C)O` [Thapsigargin] to `CCCCCC[C@H]1C(=O)O[C@H](C)[C@H](NC(=O)c2cccc(NC=O)c2O)C(=O)O[C@@H](C)[C@@H]1OC(=O)CC(C)C` [Antimycin_A], the “percent difference in area” value rises from -31.9% to -6.05%.

First: N#Cc1cn([C@@H]2O[C@H](CO)[C@@H](O)[C@H]2O)c2ncnc(N)c12 [Toyocamycin]
Second: NC(=O)c1ccc(N)nc1 [6_Aminonicotinamide]
The “percent difference in area” value of the first is lower: -27.1% for the first, -3.77% for the second.

First: Cn1c(CCCC(=O)O)nc2cc(N(CCCl)CCCl)ccc21 [Bendamustine_HCL]
Second: O=C(O)CCCc1ccc(N(CCCl)CCCl)cc1 [Chloroambucil]
The “percent difference in area” value of the first is higher: -4.52% for the first, -5.32% for the second.

Going from `C/C(=C\c1csc(C)n1)[C@@H]1C[C@@H]2O[C@@H]2CCC[C@H](C)[C@H](O)[C@@H](C)C(=O)C(C)(C)[C@@H](O)CC(=O)O1` [Epothilone_A] to `C=C(C)[C@H]1Cc2c(ccc3c2O[C@@H]2COc4cc(OC)c(OC)cc4[C@@H]2C3=O)O1` [Rotenone], the “percent difference in area” value rises from -32.6% to -23%.

First: Cc1sc2c(c1C)C(c1ccc(Cl)cc1)=N[C@@H](CC(N)=O)c1nnc(C)n1-2
Second: CCOc1ccccc1-n1c(C(C)N2CCN(C(=O)COc3ccc(Cl)cc3)CC2)nc2ccccc2c1=O (centres undefined) [Erastin]
The “percent difference in area” value of the first is lower: -25.8% for the first, -2.91% for the second.

`Cc1cc2c(C(C)C)c(O)c(O)c(C=O)c2c(O)c1-c1c(C)cc2c(C(C)C)c(O)c(O)c(C=O)c2c1O` [Gossypol] and `CC(=O)c1c(O)c(C)c(O)c(Cc2c(O)c3c(c(C(=O)/C=C/c4ccccc4)c2O)OC(C)(C)C=C3)c1O` [Rottlerin] are within error of each other in “percent difference in area” value: -5.85 ± 4.1% for the first, -6.49% for the second.

Going from `CC1=CC(=O)c2c(O)cccc2C1=O` [Plumbagin] to `Oc1cc(Cl)ccc1Oc1ccc(Cl)cc1Cl` [Triclosan], the “percent difference in area” value rises from -4.04% to 2.04%.

Going from `[N-]=[N+]=CC(=O)OC[C@H](N)C(=O)O` [Azaserine] to `O=C1CSC(c2ccccc2Cl)c2cc(Cl)ccc2N1` (centres undefined), the “percent difference in area” value rises from -16.2% to 4.73%.

Reference: the supplement of paper PMC11383364
